Experimental data reported in PubChem BioAssay (NCI).
About 83,000 compounds went through this panel and 20% of them were active in at least one assay; those are over-represented in the sample as a whole.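 Growth was measured after 48 h exposure to one concentration of compound in 96-well plates. Values under 10 count as active.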 The source made the active and inactive calls.

Key:
Assay in all cases: NCI-60 one-dose screen, 48 h (100 = growth as untreated, 0 = no growth, -100 = all killed)
Conditions in all cases: 10 µM unless noted
DU-145 prostate = tested on: DU-145 prostate
K-562 leukemia = tested on: K-562 leukemia
MALME-3M melanoma = tested on: MALME-3M melanoma
MDA-MB-231 breast = tested on: MDA-MB-231 breast
RXF 393 renal = tested on: RXF 393 renal
SF-268 CNS = tested on: SF-268 CNS
SF-295 CNS = tested on: SF-295 CNS
SF-539 CNS = tested on: SF-539 CNS
UACC-257 melanoma = tested on: UACC-257 melanoma
M14 melanoma = tested on: M14 melanoma
HCT-15 colon = tested on: HCT-15 colon
HT29 colon = tested on: HT29 colon
SNB-75 CNS = tested on: SNB-75 CNS
SNB-19 CNS = tested on: SNB-19 CNS
U251 CNS = tested on: U251 CNS
PC-3 prostate = tested on: PC-3 prostate
SK-MEL-5 melanoma = tested on: SK-MEL-5 melanoma
UACC-62 melanoma = tested on: UACC-62 melanoma
LOX IMVI melanoma = tested on: LOX IMVI melanoma
SK-MEL-28 melanoma = tested on: SK-MEL-28 melanoma

Measured: growth

COc1ccccc1NC(=O)C1CC(c2ccc(F)cc2)=NO1 (stereo not given)
inactive: DU-145 prostate 106% | K-562 leukemia 95% | MALME-3M melanoma 100% | MDA-MB-231 breast 98.5% | RXF 393 renal 97% | SF-268 CNS 97.4% | SF-295 CNS 96.2% | SF-539 CNS 95.5% | UACC-257 melanoma 107% | M14 melanoma 104% | HCT-15 colon 99.2% | HT29 colon 103% | SNB-75 CNS 87.9% | SNB-19 CNS 96.8% | U251 CNS 96.3% | PC-3 prostate 104% | SK-MEL-5 melanoma 95.3% | UACC-62 melanoma 96% | LOX IMVI melanoma 95.5% | SK-MEL-28 melanoma 107%

COc1cc2c(c(OC)c1OC)CCC(c1cccc(NC(=O)c3cccc(Br)c3)c1)O2 (stereo not given)
inactive: DU-145 prostate 91.9% | K-562 leukemia 88% | MALME-3M melanoma 100% | MDA-MB-231 breast 92.6% | RXF 393 renal 87.6% | SF-268 CNS 87.1% | SF-295 CNS 92.5% | SF-539 CNS 97.7% | UACC-257 melanoma 81.6% | M14 melanoma 90.5% | HCT-15 colon 87.7% | HT29 colon 87% | SNB-75 CNS 86.8% | SNB-19 CNS 94.5% | U251 CNS 93.5% | PC-3 prostate 76.1% | SK-MEL-5 melanoma 88.2% | UACC-62 melanoma 70.1% | LOX IMVI melanoma 92.4% | SK-MEL-28 melanoma 90.9%

COc1ccc(CC(C)=C(c2ccc(OCCN3CCCCCC3)cc2)c2ccc(OCCN3CCCCCC3)cc2)cc1
active: DU-145 prostate -96.2% | K-562 leukemia -55.4% | MALME-3M melanoma -91.9% | MDA-MB-231 breast -98.2% | RXF 393 renal -82.1% | SF-268 CNS -81.2% | SF-295 CNS -93.3% | SF-539 CNS -95.8% | UACC-257 melanoma -76.3% | M14 melanoma -67.3% | HCT-15 colon -95.9% | HT29 colon -85% | SNB-75 CNS -92.9% | SNB-19 CNS -95% | U251 CNS -91.4% | PC-3 prostate -87.2% | SK-MEL-5 melanoma -97.9% | UACC-62 melanoma -97.1% | LOX IMVI melanoma -100% | SK-MEL-28 melanoma -99.1%

CC(=O)N1N=C(c2ccc(-n3ccc(C(F)(F)F)n3)c(F)c2)CC1c1ccc[nH]1 (stereo not given)
inactive: DU-145 prostate 109% | K-562 leukemia 91.9% | MALME-3M melanoma 102% | MDA-MB-231 breast 105% | RXF 393 renal 116% | SF-268 CNS 104% | SF-295 CNS 98.8% | SF-539 CNS 102% | UACC-257 melanoma 96.4% | M14 melanoma 102% | HCT-15 colon 98.8% | HT29 colon 102% | SNB-75 CNS 103% | SNB-19 CNS 100% | U251 CNS 99.3% | PC-3 prostate 96.7% | SK-MEL-5 melanoma 97.7% | UACC-62 melanoma 90.7% | LOX IMVI melanoma 98.1% | SK-MEL-28 melanoma 105%

COc1ccc(NC(N)=NCCCOc2ccc(F)cc2)cc1
inactive: DU-145 prostate 48.5% | K-562 leukemia 91.5% | MALME-3M melanoma 96.6% | MDA-MB-231 breast 93.8% | RXF 393 renal 104% | SF-268 CNS 77.7% | SF-295 CNS 70.9% | SF-539 CNS 71.7% | UACC-257 melanoma 25.4% | M14 melanoma 69.1% | HCT-15 colon 92.2% | HT29 colon 36.6% | SNB-75 CNS 81.9% | SNB-19 CNS 81.5% | U251 CNS 85.7% | PC-3 prostate 66.8% | SK-MEL-5 melanoma 28% | UACC-62 melanoma 87.8% | LOX IMVI melanoma 89.8% | SK-MEL-28 melanoma 88.5%

CCCOC(=O)N[C@H]1CCc2cc(OC)c(OC)c(OC)c2-c2ccc(SC)c(=O)cc21
active: DU-145 prostate -18.3% | K-562 leukemia 7.7% | MDA-MB-231 breast -8.18% | SF-539 CNS -21.5% | M14 melanoma 6.23% | SK-MEL-5 melanoma -14.6%
inactive: MALME-3M melanoma 35.4% | RXF 393 renal 19.5% | SF-268 CNS 22.6% | SF-295 CNS 17.3% | UACC-257 melanoma 71.8% | HCT-15 colon 14.8% | HT29 colon 14.2% | SNB-75 CNS 34.3% | SNB-19 CNS 36.2% | U251 CNS 19.6% | PC-3 prostate 29.5% | UACC-62 melanoma 41.5% | LOX IMVI melanoma 18.6% | SK-MEL-28 melanoma 58.7%

COc1cccc(C(=O)NNc2nc(Cl)nc(N3CCN(C(c4ccccc4)c4ccccc4)CC3)n2)c1
inactive: DU-145 prostate 101% | MALME-3M melanoma 84.1% | MDA-MB-231 breast 59% | RXF 393 renal 78.4% | SF-268 CNS 99.3% | SF-295 CNS 96.3% | SF-539 CNS 90.8% | UACC-257 melanoma 88.4% | M14 melanoma 45.4% | HCT-15 colon 13.3% | HT29 colon 20.3% | SNB-75 CNS 89.3% | SNB-19 CNS 77.4% | U251 CNS 100% | PC-3 prostate 34.3% | SK-MEL-5 melanoma 91.2% | UACC-62 melanoma 76.5% | SK-MEL-28 melanoma 89.1%
active: K-562 leukemia -34.7% | LOX IMVI melanoma 2.99%

C=C1C(=O)O[C@H]2[C@H]1CC/C(CNC(=O)/C=C/c1cccc(OC)c1)=C\CC[C@@]1(C)O[C@@H]21
inactive: DU-145 prostate 13.2% | SF-268 CNS 48.4% | SF-295 CNS 71.8% | SNB-75 CNS 90.1% | SNB-19 CNS 55.5% | U251 CNS 47.3% | PC-3 prostate 36% | SK-MEL-5 melanoma 67.8%
active: K-562 leukemia 3.75% | MALME-3M melanoma -45% | MDA-MB-231 breast 7.34% | RXF 393 renal -80.5% | SF-539 CNS -70.5% | UACC-257 melanoma -6.14% | M14 melanoma -36.8% | HCT-15 colon -44.7% | HT29 colon -36.7% | UACC-62 melanoma -26.6% | LOX IMVI melanoma 0.442% | SK-MEL-28 melanoma -48.7%
